In PubChem BioAssay (NCI):
This is part of a sample that, as a whole, favours compounds with a hit. Of some 83,000 tested, about 20% had one in any assay.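 Growth was measured after 48 h exposure to one concentration of compound in 96-well plates. Values under 10 count as active.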 Activity calls are given as the source filed them.

What follows are compounds tested on DU-145 prostate (assay: NCI-60 one-dose screen, 48 h (100 = growth as untreated, 0 = no growth, -100 = all killed)). Conditions: 10 µM unless noted.

SMILES | growth
CN(C[C@H]1Cc2c(cccc2N2CCN(c3ncccn3)CC2)CN1)[C@H]1CCCc2cccnc21 | 55% (inactive)
COc1ccc(-c2cnoc2-c2ccc(OC)cc2O)cc1 | 30.9% (inactive)
COc1ccc(/C=N\NC(=O)CN2CCN(c3cc4c(cc3F)c(=O)c(C(=O)N/N=C/c3ccc(OC)c(OC)c3)cn4C3CC3)CC2)cc1OC | 4.82% (active)
C1=Cc2ccccc2N(c2nnc(-c3ccccc3)o2)c2ccccc21 | 105% (inactive)
COc1ccc(-c2nc3sc(-c4cc(OC)c(OC)c(OC)c4)nn3c2/C=C2/C(=O)Nc3ccc(F)cc32)cc1 | -61.9% (active)
O=C(Oc1ccccc1[N+](=O)[O-])C1CCCN1C(=O)OCc1ccccc1 (centres undefined) | 111% (inactive)
CC(C)(C)OC(=O)NC(CSCc1ccccc1)C(=O)ON1C(=O)CCC1=O (centres undefined) | 112% (inactive)
O=S(=O)(NCCCNc1nccc(-n2ccc3cccnc32)n1)c1ccc(Br)cc1 | 104% (inactive)
COc1ccc(/C=C2\Oc3cc(OCCCN4CCCC4)ccc3C2=O)cc1 | 95.4% (inactive)
Cc1csc(NC(c2ccc(Br)cc2)c2c(C)nc3ccccn23)n1 (centres undefined) | 107% (inactive)
Cn1c(=O)cc(NC(=O)CN2CCN(c3cc4c(cc3F)c(=O)c(C(=O)O)cn4C3CC3)CC2)[nH]c1=O | 103% (inactive)
CC(C)(C)n1cc(-c2ccnc(NCCNS(=O)(=O)c3ccc(F)cc3)c2)c(-c2cccc(O)c2)n1 | 74.9% (inactive)
CC(C)(C)n1cc(-c2ccnc(NCCNS(=O)(=O)c3ccc(Cl)cc3)c2)c(-c2cccc(O)c2)n1 | 80.6% (inactive)
O=C1Nc2ccc3c(c2/C1=C\c1cc2c(cc1Br)OCO2)OCO3 | -12.6% (active)
Cc1ccc(N2CCN(C(C)C(N)=O)CC2)cc1 (centres undefined) | 116% (inactive)
COc1cc(NC(N)=NCCC(C)(C)Oc2ccc(C(F)(F)F)cc2)ncc1C#N | -32.6% (active)
CCc1ccc(-c2ccc(=O)n(-c3ccc(S(N)(=O)=O)cc3)n2)cc1 | 59.6% (inactive)
CC[N+](CC)=c1cc2oc3cc(N(C)C)ccc3nc-2cc1C | 73.8% (inactive)
COc1cccc(-c2nc3sccn3c2-c2ccnc(NCCCNS(=O)(=O)c3ccc(F)cc3)c2)c1 | 34% (inactive)
N[C@H]1CN(C(=O)c2cc3cc(Br)c(F)c(F)c3[nH]2)C[C@@H]1O | 112% (inactive)

SMILES | growth
O=C(N/N=C/C=C\c1ccccc1)C(=O)N/N=C/C=C/c1ccccc1 | 112% (inactive)
O=C(O)COc1ccc(-c2cssc2=S)cc1 | 120% (inactive)
CCOC(=O)c1c(NS(=O)(=O)c2ccc(C)cc2)sc2c1CCC1(C2)OCCO1 | 114% (inactive)
Cc1nc2ncccc2nc1Nc1ccc(S(=O)(=O)Nc2ccccn2)cc1 | 105% (inactive)
Fc1ccc(Nc2ncnc3ccc(-c4cnc5[nH]ccc5c4)cc23)cc1Cl | 40.4% (inactive)
COc1ccc(C2C(C#N)=C(N)Oc3c2ccc2ccccc32)cc1 (centres undefined) | 78.4% (inactive)
COc1ccc(C(=O)N2NC(=O)/C(=C/c3cn(-c4ccccc4)nc3-c3ccccc3)N=C2c2ccccc2)cc1 | 108% (inactive)
C=C1C(=O)O[C@H]2[C@H]1CC/C(Cn1cc(CNC(=O)Cc3cn(C(=O)c4ccc(Cl)cc4)c4ccc(OC)cc34)nn1)=C\CC[C@@]1(C)O[C@@H]21 | 31.9% (inactive)
CCCCC(CC)OC(=O)C(Br)CC (centres undefined) | 107% (inactive)
O=C1/C(=C/c2ccccc2)Oc2ccc(O)c(I)c21 | 111% (inactive)
COC(=O)c1cc2cc(-c3ccc(OC)cc3)cnc2[nH]1 | 18.1% (inactive)
c1coc(CNc2ccnc(Nc3ccc(OCCN4CCCCC4)cc3)n2)c1 | 91.6% (inactive)
COc1ccc2[nH]c(C(=O)OCc3ccc4c(Cl)cc(Cl)c(O)c4n3)cc2c1 | -98.2% (active)
CCOC(=O)C1CCNC(=O)C1=O (centres undefined) | 115% (inactive)
O=C(O)C1CCCCN1c1nc(Cl)nc(Cl)n1 (centres undefined) | 107% (inactive)
C=C1CCC2C(C)(CO)C(O)CCC2(C)C1CC(NCc1ccccc1)C1=CCOC1=O (centres undefined) | 104% (inactive)
CCCCCCCCCCCC(=O)NCCC[N+](C)(C)CC(=O)[O-] | 101% (inactive)
CN(CCCCCl)P(=O)(OCc1ccc([N+](=O)[O-])o1)C(F)(F)C[C@H](NC(=O)CNC(=O)c1ccc(N=[N+]=[N-])cc1)C(=O)NCCc1ccc(O)cc1 (some centres undefined) | 117% (inactive)
NC(N)=Nc1nc2ccccc2o1 | 89.3% (inactive)
